SMN2 splice up = qHTS Assay for Enhancers of SMN2 Splice Variant Expression. Potency, µM (titrated, usually from 46.1 µM), inactives show at the top dose activity change, positive = activation, most hits filed as activators. AID 1458, 2008. actives 2.8% (n = 210,000). HEK293 SMN2-luciferase splicing reporter, luminescence, 30-36 h; also: % of control where 0% means no effect; nearly all actives have a fitted effect of over 55% in size
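HEK293 cells carry an SMN2 […]–luciferase reporter in which exon 7 inclusion puts luciferase in frame. Cells were plated 10-12 h before compound addition, then incubated 30-36 h at 37C. ONE-Glo luminescence was read; sodium butyrate at 4.5 mM final served as control.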
Rab9 promoter act = qHTS Assay for Rab9 Promoter Activators; Huh7 Rab9 promoter-luciferase reporter, luminescence, 24 h; Potency, µM (titrated, usually from 9.22 µM), for the others: at the highest dose activation, negative = inhibition, most hits filed as activators; actives 2.8% (n = 320,000); AID 485297, 2010; also: % of control where 0% means no effect; nearly all actives have a fitted effect of over 60% in size
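Cells were plated at 1500 per well in reduced-serum medium with 10% FBS and left 2 h. Compound in DMSO was then added for 24 h at 37 °C. Reporter signal was read by luminescence after 10 min with luciferase detection reagent.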
KinaseGlo FLuc = Counterscreen for Luciferase (Kinase-Glo TM) Inhibition; Luciferin 4-monooxygenase (Photuris pensylvanica), Q27757; Kinase-Glo luciferase, ATP luminescence, 8 min; Potency, µM (highest dose often 38.3 µM), without a hit: at the top dose activity change, negative = inhibition, usual class: inhibitors; actives 0.28% (n = 200,000); also: % is scaled to controls: 0 for no effect and ±100 for the full control effect; nearly all actives have a fitted effect of over 60% in size
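Substrate mix (final 50 mM imidazole pH 7.2, 50 mM KCl, 7 mM MgCl2, 10 uM ATP, 0.01% Tween 20, 0.05% BSA) plus pin-tool compound, then Kinase-Glo detection mix; 8 min ambient, luminescence read.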
NPC1 promoter act = qHTS Assay for NPC1 Promoter Activators. Huh7 NPC1 promoter luciferase reporter, 24 h. Potency, µM (titrated, usually from 9.22 µM), for the others: top-dose activation, hits mostly activators. actives 2.4% (n = 320,000); also: % of control where 0% means no effect; nearly all actives have a fitted effect of over 60% in size
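Luminescence from an NPC1 promoter-driven luciferase reporter in stably transfected Huh7 cells was measured after 24 h compound treatment at 37 °C, followed by 10 min ambient incubation with luciferase detection reagent.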
FLuc modulator = qHTS profiling assay for firefly luciferase inhibitor/activator using purifed enzyme and Km concentrations of substrates (counterscreen for miR-21 project); purified FLuc, Km substrates, luminescence inhibition; Potency, µM (series often up to 57.5 µM), for the others: top-dose activity change, negative = inhibition, actives largely listed as inhibitors; actives 6.9% (n = 360,000);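 also: plate controls were vehicle for no effect and reference inhibitor for full effect; nearly all actives have a fitted effect of over 55% in size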
Target sequence (P08659 whole entry, looked up): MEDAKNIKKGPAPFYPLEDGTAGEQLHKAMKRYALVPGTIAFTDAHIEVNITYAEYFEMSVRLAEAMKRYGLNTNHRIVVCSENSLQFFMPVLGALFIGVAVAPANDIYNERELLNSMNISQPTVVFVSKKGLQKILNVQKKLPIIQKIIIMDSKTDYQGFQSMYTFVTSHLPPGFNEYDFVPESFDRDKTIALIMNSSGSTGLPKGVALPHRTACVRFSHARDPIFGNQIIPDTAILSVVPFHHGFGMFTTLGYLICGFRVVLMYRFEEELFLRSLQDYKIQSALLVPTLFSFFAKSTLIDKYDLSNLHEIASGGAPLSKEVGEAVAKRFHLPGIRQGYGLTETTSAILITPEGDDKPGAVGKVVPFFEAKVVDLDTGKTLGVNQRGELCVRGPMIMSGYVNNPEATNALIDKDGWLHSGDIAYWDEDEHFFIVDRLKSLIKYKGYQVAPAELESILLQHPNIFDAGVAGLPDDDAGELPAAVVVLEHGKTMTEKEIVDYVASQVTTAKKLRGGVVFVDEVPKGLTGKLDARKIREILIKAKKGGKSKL
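Purified P. pyralis luciferase (10nM final) with 10uM D-luciferin and 10uM ATP (Km levels) in 50mM Tris acetate pH 7.5, 10mM Mg acetate, 0.01% Tween-20, 0.05% BSA; qHTS 6-point titration, ~60 µM downward; luminescence read.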
ELG1 genotoxic = qHTS screen for small molecules that induce genotoxicity in human embryonic kidney (HEK293T) cells expressing luciferase-tagged ELG1; Potency, µM (top dose mostly 46 µM), without a hit: at the top dose activity change, positive = activation, most hits filed as activators; actives 1.3% (n = 330,000); HEK293T ELG1-luciferase reporter, luminescence, 16 h; also: % of control where 0% means no effect; nearly all actives have a fitted effect of over 60% in size
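Genotoxicity was scored as increased ELG1-luciferase reporter signal, measured by ONE-Glo luminescence (30 min, room temperature). Compound or vehicle exposure of the HEK293T reporter cells lasted 16 hr at 37°C.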
* hit, by the source's call; ? = inconclusive; . = not tested or not shown; ! = not confirmed by another sample; [ ] = remark or other dose. An excerpt weighted towards active compounds, which were near 7.5% of everything screened. Calls follow the shape of the dose curve; as a rule, active = well fitted curve in the direction sought with a large enough effect; inconclusive = small, poorly fitted or top-dose-only effect, or another doubt; inactive = no such curve, though single readings can be large; an effect the other way counts as inactive or inconclusive. Potency is read from the fitted curve at half-maximal effect.

SMILES	SMN2 splice up	Rab9 promoter act	KinaseGlo FLuc	NPC1 promoter act	FLuc modulator	ELG1 genotoxic
c1ccc(CNc2ncnc3nc[nH]c23)cc1	-3%	2%	0%	1%	-2%	-5%
Cc1cc(NC(=O)CSCC(=O)Nc2nc3ccc(F)cc3s2)no1	.	-6%	.	4%	-17%	1%
COc1ccc2cc(-c3nc(Cl)c4c5c(sc4n3)CCCC5)c(=O)oc2c1	3%	.	.	.	?	.
O=[N+]([O-])c1ccc(O)c(N=Cc2sc3ccccc3c2O)c1	-77%	-17%	-23%	15%	11µM*	13%
O=C(NCc1cccs1)C(=O)NCC1OCCCN1S(=O)(=O)c1cc(F)ccc1F (centres undefined)	.	7%	.	0%	-3%	1%
C=CCC(CC=C)(CNC(=O)C(=O)Nc1ccc(C(=O)OCC)cc1)c1ccccc1	6%	.	.	.	-8%	.
Cc1ccc(-c2cc(C(=O)N3CC(C)CC(C)C3)c3ccccc3n2)o1 (centres undefined)	.	2%	.	1%	12µM*	-1%
O=C(COC(=O)c1ccc(Br)o1)NC1CCCc2ccccc21 (centres undefined)	.	0%	.	-1%	-1%	0%
O=C(/C=C\c1ccccc1OC(=O)c1ccccc1F)c1cc2ccccc2o1	-117%	?	-2%	?	2.1µM*	16µM*
CC1C(=O)NN=C1C(=O)N/N=C/c1ccco1 (centres undefined)	7%	15%	?	-2%	-2%	0%
O=C(NCCc1c[nH]c2ccccc12)c1ccc(Br)o1	.	.	.	.	.	5%
Cc1cc(C)nc(N/N=C/c2ccc(N3CCOCC3)cc2)n1	20%	-18%	-1%	-7%	1%	-10%
Cc1cc(NC(=O)c2ccc(Cl)cc2)cc(C)c1OCC(=O)N1CCOCC1	.	?	.	3.2µM*	1.7µM*	10%
Cc1ccc(S(=O)(=O)Nc2cc(=O)[nH]c(SCC(=O)Nc3cccc(C)c3)n2)cc1	.	-1%	.	0%	19µM*	-7%
O=C(CSc1nc2c([nH]c3ccccc32)c(=O)n1-c1ccccc1)N1CCCC1	.	.	.	.	1%	.
CCCC(=O)Oc1c(Sc2ccc(Cl)cc2)c(C)nn1-c1ccccc1	-4%	.	.	.	11µM*	.
COc1ccccc1N1CCN(/N=C\c2ccc(C)o2)CC1	11µM*	3.2µM*	-3%	3.5µM*	21µM*	?
CN(C)c1ccc(/C=C/C(=O)c2ccc3c(c2)OCCO3)cc1[N+](=O)[O-]	-17%	13%	-6%	10%	9.5µM*	17%
O=c1c2c(nc3cc(-c4cccc(F)c4)[nH]n13)CCC2	8.9µM*	1.1µM*	-22%	1.6µM*	6µM*	?
CC(C)(C)NC(=O)NC(=O)CN1CCN(C(c2ccccc2)c2ccccc2)CC1	-40%	-10%	11%	-3%	3%	-9%
NS(=O)(=O)c1cccc(NC(=O)Nc2ccc(Cl)cc2)c1	.	18%	.	30%	7.6µM*	6%
C#C[C@]1(O)CCC2C3CCC4=Cc5oncc5C[C@@]4(C)C3CC[C@@]21C (some centres undefined)	-12%	.	0%	.	.	.
COc1ccccc1NC(=O)CCN1C(=O)c2ccccc2S1(=O)=O	3%	0%	-1%	-2%	-2%	0%
CCCN1CCN(CC2=C(C(=O)OCC)C(c3cccc(OC)c3OC)NC(=O)N2)CC1 (centres undefined)	8%	.	.	.	-1%	.
CC1CCN(CCCNC(=O)c2cc3sccc3n2C)CC1	.	-8%	.	0%	-3%	3%
SMILES	SMN2 splice up	Rab9 promoter act	KinaseGlo FLuc	NPC1 promoter act	FLuc modulator	ELG1 genotoxic
COc1ccc(-n2nc(C(=O)NCC(=O)N3CCN(Cc4ccccc4)CC3)c3ccccc3c2=O)cc1	.	-3%	.	-3%	?	-16%
COc1ccc(OCC(=O)N(Cc2cccc(OC)c2)C2CCS(=O)(=O)C2)cc1 (centres undefined)	5%	.	.	.	2%	.
Cc1ccc(NC(=O)C(Cc2ccccc2)NS(=O)(=O)c2ccc3c(c2)oc(=O)n3C)cc1F (centres undefined)	5%	.	.	.	-3%	.
COC(=O)C1CN(C(=O)COc2ccc(Cl)cc2Cl)c2ccccc2O1 (centres undefined)	.	1%	.	1%	19µM*	3%
O=C(NCCO)C(=O)NCC(c1ccc2c(c1)OCO2)N1CCOCC1 (centres undefined)	.	.	.	.	-2%	.
COc1ccccc1NC(=O)CSc1nnc(-c2ccccc2C)o1	.	.	.	.	-16%	.
CCOC(=O)c1ccc(NC(=O)CCc2c(C)nc3nc[nH]n3c2=O)cc1	1%	.	.	.	27µM*	.
O=C(NC(=S)NC1CCCCCCCCCCC1)c1cccnc1	0%	3%	-4%	0%	0%	4%
c1ccc2oc(C3=NNC(=NC4CC4)SC3)cc2c1	1µM*	0.32µM*	?	0.28µM*	0.76µM*	?
COc1ccc2nc(SCC(=O)Nc3ccc4[nH]c(=O)[nH]c4c3)[nH]c2c1	.	-2%	.	1%	15µM*	-2%
Cc1cc(NC(=O)c2ccco2)ccc1-n1cnnn1	7%	?	-10%	?	21µM*	?
Cc1cccc(NC(=O)c2ccc(C(=O)c3ccccc3)o2)c1	16µM*	?	-2%	27%	8.5µM*	?
COc1ccc(CC(N)C(=O)NC2C(CO)OC(n3cnc4c(N(C)C)ncnc43)C2O)cc1 (centres undefined)	-88%	.	-7%	.	.	.
COc1cccc(CN2C(=O)c3ccccc3Sc3ccc(C(=O)OCc4ccco4)cc32)c1	.	.	.	.	0%	.
O=C(O)c1ccccc1C(=O)Nc1ccc(Oc2ccccc2)cc1	.	1%	.	0%	27µM*	1%
O=C(O)C1(c2ccccc2)CCN(S(=O)(=O)c2ccc(Br)cc2)CC1	.	-1%	.	-4%	-9%	-13%
COc1cc(SC)ccc1C(=O)Nc1ccc(C)cc1C	13µM*	3.5µM*	-7%	2.5µM*	2.7µM*	?
CCc1ccc(NC(=O)c2cnc(SC)nc2C)cc1	.	0%	.	18%	?	0%
Cc1ccc(N/N=C/c2c(O)cc(C)oc2=O)cc1	-46%	0%	-3%	4%	13µM*	7%
CCOc1ccc(/C=N/NC(=O)c2ccoc2C)cc1OC	.	3.5µM*	.	?	?	18µM*
COc1cc(/C=C/[N+](=O)[O-])ccc1OC(=O)c1cc2ccccc2oc1=O	.	10%	.	-18%	6µM*	?
COc1cccc(CN=C2Nc3ccccc3CS2)c1	14µM*	3.2µM*	-7%	2.8µM*	12µM*	?
CCOc1ccc(NC(=O)c2cnc(N3CCCCC3)c3ccccc23)cc1	.	.	.	.	11µM*	.
